Calls of active or inactive are those of the source. How the source made its calls: active means hit-call score of the fitted dose curve at least 0.9, where 1 is the maximum; inactive means score below 0.9.
Legend:
Settings in all cases: mRNA level, 48 h; actives raise or lower the signal
[1] = read-out: growth arrest and DNA damage 45 (GADD45G), GADD45G (gene 10912); assay: LTEA_HepaRG_GADD45G: Life Technologies and Expression Analysis (LTEA) Assay for growth arrest and DNA damage 45 (GADD45G) using HepaRG (AID 2283499)
How it was run: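 Gain or loss of GADD45G mRNA, quantified by TaqMan qRT-PCR against three housekeeping genes, is fitted in both directions relative to 0.5% DMSO. Human HepaRG cultures receive test chemical for 48 h at up to 100 uM.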

[2] = read-out: Glutamate-cysteine ligase regulatory (GCLM), GCLM (gene 2730); assay: LTEA_HepaRG_GCLM: Life Technologies and Expression Analysis (LTEA) Assay for Glutamate-cysteine ligase regulatory (GCLM) using HepaRG (AID 2283500)
How it was run: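 Differentiated HepaRG cells exposed 48 h in serum-free induction medium to eight half-log concentrations up to 100 uM (0.5% DMSO). GCLM mRNA by TaqMan qRT-PCR, normalized to ACTB, GAPDH and POLR2A; bidirectional fit versus DMSO.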

[3] = read-out: Glutathione S-transferase M3 (GSTM3), GSTM3 (gene 2947); assay: LTEA_HepaRG_GSTM3: Life Technologies and Expression Analysis (LTEA) Assay for Glutathione S-transferase M3 (GSTM3) using HepaRG (AID 2283501)
How it was run: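 HepaRG, plated 48 h, then serum-free induction medium; test chemical 48 h, duplicate; 100 uM top, half-log x8, 0.5% DMSO. Read-out: GSTM3 mRNA (TaqMan qRT-PCR, Fluidigm array). Bidirectional fit vs DMSO.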

[4] = read-out: Heat shock 70 kDa protein 1 (HSPA1A), gene 3303; assay: LTEA_HepaRG_HSPA1A: Life Technologies and Expression Analysis (LTEA) Assay for Heat shock 70 kDa protein 1 (HSPA1A) using HepaRG (AID 2283502)
How it was run: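 Human HepaRG cells in serum-free induction medium were exposed in duplicate for 48 h to 8 half-log concentrations, highest 100 uM, in 0.5% DMSO. HSPA1A mRNA read by TaqMan qRT-PCR, normalized to ACTB, GAPDH, POLR2A, fitted bidirectionally against DMSO.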

[5] = read-out: Hypoxia-inducible factor 1-alpha (Homo sapiens) (UniProt Q16665); assay: LTEA_HepaRG_HIF1A: Life Technologies and Expression Analysis (LTEA) Assay for Hypoxia-inducible factor 1 (HIF1A) Trancription factor using HepaRG (AID 2283503)
How it was run: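 Differentiated HepaRG cells in serum-free induction medium exposed 48 h, in duplicate, to 8-point half-log series from 100 uM in 0.5% DMSO. HIF1A mRNA measured by TaqMan qRT-PCR, normalized to ACTB/GAPDH/POLR2A, fitted bidirectionally versus DMSO.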

[6] = read-out: 3-Hydroxy-3-Methylglutaryl-CoA Synthase 2 (HMGCS2), HMGCS2 (gene 3158); assay: LTEA_HepaRG_HMGCS2: Life Technologies and Expression Analysis (LTEA) Assay for 3-Hydroxy-3-Methylglutaryl-CoA Synthase 2 (HMGCS2) using HepaRG (AID 2283504)
How it was run: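 HepaRG, plated 48 h then switched to serum-free induction media; cmpd 8-pt, max 100 uM, 1/2-log, 0.5% DMSO, n=2, 48 h. HMGCS2 mRNA by Fluidigm TaqMan qRT-PCR, ACTB/GAPDH/POLR2A norm; bidirectional fit vs DMSO.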

HGF (gene 3082) = assay: LTEA_HepaRG_HGF: Life Technologies and Expression Analysis (LTEA) Assay for Hepatocyte Growth Facto (HGF) using HepaRG (AID 2283505)
How it was run: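 Read-out is HGF transcript level by qRT-PCR, normalized to three housekeeping genes, fitted bidirectionally against 0.5% DMSO vehicle. Human HepaRG cells received test chemicals for 48 h at up to 100 uM.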

[7] = read-out: Insulin Like Growth Factor 1 (IGF1), IGF1 (gene 3479); assay: LTEA_HepaRG_IGF1: Life Technologies and Expression Analysis (LTEA) Assay for Insulin Like Growth Factor 1 (IGF1) using HepaRG (AID 2283506)
How it was run: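 Differentiated HepaRG cells in serum-free induction medium, exposed 48 h in duplicate to 8 half-log concentrations up to 100 uM in 0.5% DMSO. IGF1 mRNA by Fluidigm qRT-PCR, normalised to ACTB, GAPDH and POLR2A.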

[8] = read-out: Intercellular Adhesion Molecule 1 (ICAM1), ICAM1 (gene 3383); assay: LTEA_HepaRG_ICAM1: Life Technologies and Expression Analysis (LTEA) Assay for Intercellular Adhesion Molecule 1 (ICAM1) using HepaRG (AID 2283507)
How it was run: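 Readout is qRT-PCR mRNA level, normalized to three housekeeping genes and fitted bidirectionally against 0.5% DMSO vehicle. Human HepaRG cultures received compound for 48 h, top concentration 100 uM with half-log dilutions.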

[9] = read-out: Insulin-like growth factor-binding protein 1 (IGFBP1), IGFBP1 (gene 3484); assay: LTEA_HepaRG_IGFBP1: Life Technologies and Expression Analysis (LTEA) Assay for Insulin-like growth factor-binding protein 1 (IGFBP1) using HepaRG (AID 2283508)
How it was run: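 Thawed HepaRG cells are plated for 48 h, switched to serum-free induction medium, then dosed in duplicate for another 48 h (100 uM top, half-log steps). Lysates in RLT go to qRT-PCR, and gain or loss of signal is fitted relative to vehicle.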

Measured: AC50

Chain of Hypoxia-inducible factor 1-alpha (Homo sapiens) (Q16665 whole entry, looked up): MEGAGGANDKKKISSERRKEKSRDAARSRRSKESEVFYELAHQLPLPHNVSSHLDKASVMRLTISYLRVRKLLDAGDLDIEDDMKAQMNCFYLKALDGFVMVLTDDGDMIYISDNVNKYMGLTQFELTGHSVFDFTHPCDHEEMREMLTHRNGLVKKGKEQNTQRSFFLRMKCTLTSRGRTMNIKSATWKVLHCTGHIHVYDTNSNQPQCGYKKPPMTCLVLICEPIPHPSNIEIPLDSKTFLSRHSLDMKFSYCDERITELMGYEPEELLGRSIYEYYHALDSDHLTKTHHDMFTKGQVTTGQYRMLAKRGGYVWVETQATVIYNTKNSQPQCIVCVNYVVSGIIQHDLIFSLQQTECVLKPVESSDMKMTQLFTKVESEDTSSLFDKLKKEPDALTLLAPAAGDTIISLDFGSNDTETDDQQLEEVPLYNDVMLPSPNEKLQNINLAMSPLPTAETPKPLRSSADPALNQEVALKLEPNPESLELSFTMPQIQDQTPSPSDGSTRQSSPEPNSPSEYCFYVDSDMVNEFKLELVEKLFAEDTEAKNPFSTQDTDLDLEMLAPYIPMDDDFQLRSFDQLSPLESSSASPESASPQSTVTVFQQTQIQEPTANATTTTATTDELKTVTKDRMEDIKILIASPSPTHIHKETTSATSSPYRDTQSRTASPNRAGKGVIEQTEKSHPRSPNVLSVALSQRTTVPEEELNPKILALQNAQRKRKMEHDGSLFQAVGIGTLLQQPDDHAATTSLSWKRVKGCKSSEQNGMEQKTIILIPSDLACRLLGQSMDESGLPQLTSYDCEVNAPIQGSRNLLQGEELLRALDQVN

CCCCCCCCO
inactive: all assays above

CC(C)CCCCCCCOC(=O)CCCCC(=O)OCCCCCCCC(C)C
inactive: all assays above

CCN(C(=O)c1cc(C)cc(OC[C@H](C)Nc2ccncc2)c1)C(C)C
active: [1] 33.8 µM | [6] 33.8 µM | HGF (gene 3082) 33.8 µM | [7] 33.8 µM
inactive: all other assays above

CNCc1ccc(NC(=O)c2c[nH]c3c2C(=O)CCC3)cc1
inactive: all assays above

O=C(CCCCCCCCc1cccnc1)N1CCC(C=C(c2ccccc2)c2ccccc2)CC1
active: [1] 22.8 µM | [2] 12.8 µM | [4] 81 µM | [5] 77.2 µM | [6] 22.9 µM | HGF (gene 3082) 11.9 µM | [7] 16.5 µM | [8] 16.4 µM | [9] 28.5 µM
inactive: [3]

COCCOCCOCCOC
inactive: all assays above

CC(C)CCO
inactive: all assays above

CCOCCOCCOCCO
inactive: all assays above

CC/C(=C\C(=N/O)C(N)=O)C(C)[N+](=O)[O-] (configuration not stated)
not listed: [6]
inactive: all other assays above

CC(C)CCCCCCOC(=O)c1ccc(C(=O)OCCCCCCC(C)C)c(C(=O)OCCCCCCC(C)C)c1
inactive: all assays above

CCC(C)(C)C(=O)O[C@H]1C[C@@H](C)C=C2C=C[C@H](C)[C@H](CC[C@@H]3C[C@@H](O)CC(=O)O3)[C@H]21
not listed: [6]
inactive: all other assays above

Nc1ccc(Nc2ccccc2)cc1
active: [5] 50 µM | [6] 60.9 µM | [7] 50 µM
inactive: all other assays above

CCCCCCc1ccc(O)cc1O
inactive: all assays above

O=C(NS(=O)(=O)/C=C/c1ccccc1)c1ccc(F)cc1Cl
active: [7] 8.33 µM
not listed: [6]
inactive: all other assays above

On1ccccc1=S
not listed: [6]
inactive: all other assays above

O=C1OC(=O)C2C3C=CC(C3)C12 (configuration not stated)
not listed: [6]
inactive: all other assays above

CC(=O)OCCC(C)C
inactive: all assays above

CNS(=O)(=O)c1cc(C(=O)N2CCC(CCN3C4CCC3CC(n3c(C)nc5ccccc53)C4)(c3cccc(F)c3)CC2)c(Cl)cc1F (configuration not stated)
active: [1] 30.8 µM | [7] 16.3 µM | [8] 26.4 µM | [9] 30.5 µM
not listed: [6]
inactive: all other assays above

CC(C)=CCCC(C)CCO (configuration not stated)
not listed: [6]
inactive: all other assays above

C1N2CN3CN1CN(C2)C3
inactive: all assays above

CCOC(=O)CC(CC(=O)OCC)(OC(C)=O)C(=O)OCC
not listed: [6]
inactive: all other assays above

— PubChem BioAssay (EPA / NIEHS)
